# Where “and” joins values, the source holds several entries; their conditions need not be identical. Equal values may be shown once. Inconclusive results are not listed. Calls of active or inactive are those of the source. The calls were made as follows: active = hit-call score of the fitted dose curve at least 0.9, where 1 is the maximum; inconclusive = response in the unintended direction; inactive = score below 0.9.
# Assays:
# [1] = biological target: human Raf-1 Proto-Oncogene, serine/threonine Kinase (RAF1), RAF1 (gene 5894) (UniProt P04049); experiment: NVS_ENZ_hRAF1: NovaScreen (NVS) Enzymatic Assay for human Raf-1 Proto-Oncogene, serine/threonine Kinase (RAF1) (AID 2283216)
# How it was run: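 Single-point screening at 25 uM (duplicate), followed by singleton concentration-response to 50 uM maximum for chemicals exceeding threshold. Enzyme activity from fluorescent substrate-product mobility-shift separation after 1 h, relative to DMSO.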
# [2] = biological target: human Sirtuin 3 (SIRT3), SIRT3 (gene 23410) (UniProt Q9NTG7); experiment: NVS_ENZ_hSIRT3: NovaScreen (NVS) Enzymatic Assay for human Sirtuin 3 (SIRT3) (AID 2283222)
# How it was run: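 Cell-free enzyme assay with recombinant protein and fluorescent substrate, product separated by electrophoretic mobility shift; read 1 hour after dosing. Screened in duplicate at 25 uM, then singleton concentration-response up to 50 uM; loss of signal versus DMSO.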
# [3] = biological target: human Vascular Endothelial Growth Factor Receptor 2 (VEGFR2), KDR (gene 3791) (UniProt P35968); experiment: NVS_ENZ_hVEGFR2: NovaScreen (NVS) Enzymatic Assay for human Vascular Endothelial Growth Factor Receptor 2 (VEGFR2) (AID 2283230)
# How it was run: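 Cell-free recombinant VEGFR2 kinase, fluorescent substrate with electrophoretic mobility-shift separation; read 1 h after dosing. Screened at 25 uM in duplicate, hits to concentration-response up to 50 uM; loss-of-signal versus DMSO.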
# [4] = test system: rat Monoamine Oxidase, MAO-A, Peripheral (MAOAP), gene 29253; experiment: NVS_ENZ_rMAOAP: NovaScreen (NVS) Enzymatic Assay for rat Monoamine Oxidase, MAO-A, Peripheral (MAOAP) (AID 2283237)
# How it was run: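 Scintillation counting tracked MAO-A activity in a cell-free rat liver mitochondrial membrane prep, read 1.17 hours after compound addition. Single-point duplicate testing at 25 uM preceded concentration-response follow-up; activity was fitted relative to DMSO.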
# [5] = biological target: human Protein Tyrosine Phosphatase Receptor Type M (PTPRM), PTPRM (gene 5797) (UniProt P28827); experiment: NVS_ENZ_hPTPRM: NovaScreen (NVS) Enzymatic Assay for human Protein Tyrosine Phosphatase Receptor Type M (PTPRM) (AID 2283215)
# How it was run: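 Read-out is fluorescence after electrophoretic separation of substrate and product, taken 1.33 h post-dosing with recombinant enzyme. Compounds screened at 25 uM in duplicate, then concentration series for actives; activity as signal loss relative to DMSO.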
# [6] = biological target: human SRC Proto-Oncogene, Non-receptor Tyrosine Kinase (SRC), SRC (gene 6714) (UniProt P12931); experiment: NVS_ENZ_hSRC: NovaScreen (NVS) Enzymatic Assay for human SRC Proto-Oncogene, Non-receptor Tyrosine Kinase (SRC) (AID 2283223)
# How it was run: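 Compounds passing 30% inhibition at 25 uM (duplicate) were titrated to a top concentration of 50 uM. Enzyme activity read by fluorescence with mobility-shift substrate/product separation after 1 h; DMSO baseline.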
# [7] = biological target: human Tyrosine Protein Kinase Receptor Tie-2 (Tie2), TEK (gene 7010) (UniProt Q02763); experiment: NVS_ENZ_hTie2: NovaScreen (NVS) Enzymatic Assay for human Tyrosine Protein Kinase Receptor Tie-2 (Tie2) (AID 2283225)
# How it was run: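 Substrate and product were separated by mobility shift and detected by fluorescence after a 1-hour reaction with recombinant Tie2. Chemicals passing a 25 uM single-point screen were titrated to a maximum of 50 uM. Results were normalized to DMSO baseline.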
# [8] = biological target: rabbit Imidazoline 2 Central (I2C), CKB (gene 100009085) (UniProt P00567); experiment: NVS_ENZ_rabI2C: NovaScreen (NVS) Enzymatic Assay for rabbit Imidazoline 2 Central (I2C) (AID 2283228)
# How it was run: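 Rabbit brain membranes, cell-free; readout by filter-based scintillation counting 1.5 hours after dosing, loss of signal vs DMSO. Initial duplicate test at 25 uM, then concentration-response with 50 uM top concentration.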
# [9] = biological target: rat Adenylate Cyclase, Forskolin Stimulated, Adcy5 (gene 64532) (UniProt Q04400); experiment: NVS_ENZ_rACFSKBinding: NovaScreen (NVS) Enzymatic Assay for rat Adenylate Cyclase, Forskolin Stimulated (AID 2283232)
# How it was run: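 Chemicals were first tested at 25 uM in duplicate, then hits run as concentration series with top concentration 50 uM. Enzyme source was rat forebrain membranes; radiometric filter read-out after 1 h, referenced to DMSO.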
# [10] = biological target: human Sirtuin 2 (SIRT2), SIRT2 (gene 22933) (UniProt Q8IXJ6); experiment: NVS_ENZ_hSIRT2: NovaScreen (NVS) Enzymatic Assay for human Sirtuin 2 (SIRT2) (AID 2283217)
# How it was run: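 Single-point duplicate screen at 25 uM, then concentration-response (max 50 uM) for chemicals passing threshold. Enzyme activity of recombinant human SIRT2 measured after 1 hr by fluorescence with mobility-shift separation of product; DMSO baseline.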
# [11] = biological target: human Sirtuin 1 (SIRT1), SIRT1 (gene 23411) (UniProt Q96EB6); experiment: NVS_ENZ_hSIRT1: NovaScreen (NVS) Enzymatic Assay for human Sirtuin 1 (SIRT1) (AID 2283219)
# How it was run: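 Cell-free recombinant SIRT1 with a fluorescent substrate; substrate and product separated by electrophoretic mobility shift and read by fluorescence intensity, 1 h after dosing. Primary screen at 25 uM in duplicate; hits re-run in concentration-response up to 50 uM, relative to DMSO.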
# [12] = biological target: rat Monoamine Oxidase, MAO-B, Central (MAOBC), Maob (gene 25750) (UniProt P19643); experiment: NVS_ENZ_rMAOBC: NovaScreen (NVS) Enzymatic Assay for rat Monoamine Oxidase, MAO-B, Central (MAOBC) (AID 2283238)
# How it was run: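 Here MAO-B activity in rat brain preparations is quantified radiometrically, counts taken at 1.17 hours. Concentration-response runs reach 50 uM, with plate controls, and values are fitted as loss of signal from the DMSO baseline.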
# [13] = biological target: sheep Cyclooxygenase-1 (Cox1), PTGS1 (gene 443551) (UniProt P05979); experiment: NVS_ENZ_oCOX1: NovaScreen (NVS) Enzymatic Assay for sheep Cyclooxygenase-1 (Cox1) (AID 2283239);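 also: actives reduce cyclooxygenase activity so potencies are for inhibitors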
# How it was run: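 Colorimetric enzyme readout using sheep seminal-vesicle cyclooxygenase-1, measured 0.66 h post-dosing. Single-concentration duplicates at 25 uM first, then concentration series for actives, with DMSO as baseline and plate controls.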
# [14] = biological target: human Tropomyosin Receptor Kinase A (TRKA), NTRK1 (gene 4914) (UniProt P04629); experiment: NVS_ENZ_hTrkA: NovaScreen (NVS) Enzymatic Assay for human Tropomyosin Receptor Kinase A (TRKA) (AID 2283224)
# How it was run: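 Compounds were screened at 25 uM in duplicate, then concentration series to a 50 uM top for those meeting threshold (e.g. 30% inhibition). Enzyme was recombinant human TrkA, incubated 1 h. Product formation was quantified by fluorescence after mobility-shift separation.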
# [15] = biological target: human Vascular Endothelial Growth Factor Receptor 1 (VEGFR1), FLT1 (gene 2321) (UniProt P17948); experiment: NVS_ENZ_hVEGFR1: NovaScreen (NVS) Enzymatic Assay for human Vascular Endothelial Growth Factor Receptor 1 (VEGFR1) (AID 2283226)
# How it was run: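 Kinase activity of recombinant human VEGFR1 was read by fluorescence after electrophoretic separation of product from substrate, 1 h post-dosing; initial duplicate single-point testing at 25 uM, followed by concentration-series follow-up, with DMSO as baseline.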
# [16] = biological target: sheep Cyclooxygenase-2 (Cox2), PTGS2 (gene 443460) (UniProt P79208); experiment: NVS_ENZ_oCOX2: NovaScreen (NVS) Enzymatic Assay for sheep Cyclooxygenase-2 (Cox2) (AID 2283231)
# How it was run: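 Enzyme extracted from ovine placenta tested cell-free; activity read colorimetrically by absorbance 0.66 hour after dosing. Primary screen in duplicate at 25 uM; hits rerun as concentration series to 50 uM, loss of signal versus DMSO baseline.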
# [17] = biological target: rat Constitutive Nitric Oxide Synthase (CNOS), Nos1 (gene 24598) (UniProt P29476); experiment: NVS_ENZ_rCNOS: NovaScreen (NVS) Enzymatic Assay for rat Constitutive Nitric Oxide Synthase (CNOS) (AID 2283236)
# How it was run: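 Single 25 uM duplicate screen, then concentration series to 50 uM for chemicals meeting threshold. Rat brain membrane-derived CNOS activity detected radiometrically by filtration and scintillation counting, 1 h after compound addition; DMSO as baseline.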
# [18] = biological target: rat Acetylcholinesterase (AChE), Ache (gene 83817) (UniProt P37136); experiment: NVS_ENZ_rAChE: NovaScreen (NVS) Enzymatic Assay for rat Acetylcholinesterase (AChE) (AID 2283233)
# How it was run: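 Compounds first screened at 25 uM in duplicate, then those passing threshold tested in concentration series up to 50 uM, against AChE from rat brain membranes. Enzyme activity read by absorbance at 0.33 h; inhibition scored versus DMSO.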
# [19] = biological target: human Vascular Endothelial Growth Factor Receptor 3 (VEGFR3), FLT4 (gene 2324) (UniProt P35916); experiment: NVS_ENZ_hVEGFR3: NovaScreen (NVS) Enzymatic Assay for human Vascular Endothelial Growth Factor Receptor 3 (VEGFR3) (AID 2283229)
# How it was run: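 Chemicals first run in duplicate at 25 uM, with actives re-tested in concentration series to a top of 50 uM. Recombinant VEGFR3 activity measured after 1 h via fluorescence with mobility-shift product separation; inhibition fitted relative to DMSO.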
# sheep Cyclooxygenase-1 (Cox1), PTGS1 (gene 443551), sequence (P05979 whole entry, looked up): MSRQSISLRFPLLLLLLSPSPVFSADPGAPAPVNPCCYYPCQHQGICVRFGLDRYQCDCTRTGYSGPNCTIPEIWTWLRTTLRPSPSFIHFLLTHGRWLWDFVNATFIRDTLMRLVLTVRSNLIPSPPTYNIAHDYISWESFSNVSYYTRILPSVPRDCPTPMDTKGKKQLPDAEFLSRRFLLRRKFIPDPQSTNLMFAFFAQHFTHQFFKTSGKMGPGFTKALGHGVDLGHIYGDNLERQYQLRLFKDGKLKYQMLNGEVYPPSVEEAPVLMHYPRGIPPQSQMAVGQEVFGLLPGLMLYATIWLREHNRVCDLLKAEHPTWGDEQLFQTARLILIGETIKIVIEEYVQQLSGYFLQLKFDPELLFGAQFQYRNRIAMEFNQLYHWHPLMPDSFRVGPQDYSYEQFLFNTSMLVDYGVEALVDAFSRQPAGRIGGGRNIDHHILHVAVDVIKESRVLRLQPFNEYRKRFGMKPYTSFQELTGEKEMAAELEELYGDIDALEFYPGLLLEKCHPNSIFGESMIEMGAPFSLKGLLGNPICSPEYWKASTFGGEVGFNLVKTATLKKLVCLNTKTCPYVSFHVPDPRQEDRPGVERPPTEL
# human Tropomyosin Receptor Kinase A (TRKA), NTRK1 (gene 4914), sequence (P04629 whole entry, looked up): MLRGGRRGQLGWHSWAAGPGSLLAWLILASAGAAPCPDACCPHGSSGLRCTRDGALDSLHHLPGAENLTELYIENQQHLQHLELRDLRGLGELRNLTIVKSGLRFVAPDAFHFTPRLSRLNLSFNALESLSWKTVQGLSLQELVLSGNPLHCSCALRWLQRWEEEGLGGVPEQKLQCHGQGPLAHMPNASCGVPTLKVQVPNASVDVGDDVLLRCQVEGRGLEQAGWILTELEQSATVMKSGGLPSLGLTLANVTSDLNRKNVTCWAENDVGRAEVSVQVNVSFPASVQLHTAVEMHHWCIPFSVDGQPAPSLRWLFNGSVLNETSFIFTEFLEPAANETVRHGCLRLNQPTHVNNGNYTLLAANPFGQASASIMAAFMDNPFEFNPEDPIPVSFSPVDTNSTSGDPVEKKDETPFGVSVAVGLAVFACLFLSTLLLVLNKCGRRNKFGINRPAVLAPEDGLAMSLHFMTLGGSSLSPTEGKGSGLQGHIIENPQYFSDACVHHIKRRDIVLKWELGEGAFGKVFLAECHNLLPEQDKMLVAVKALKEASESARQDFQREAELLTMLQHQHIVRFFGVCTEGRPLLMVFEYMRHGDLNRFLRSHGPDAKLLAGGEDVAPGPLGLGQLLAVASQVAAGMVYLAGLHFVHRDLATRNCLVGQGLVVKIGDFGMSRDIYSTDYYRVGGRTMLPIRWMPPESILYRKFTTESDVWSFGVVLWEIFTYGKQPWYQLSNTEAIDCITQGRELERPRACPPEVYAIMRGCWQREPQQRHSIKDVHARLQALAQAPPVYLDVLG
# human Tyrosine Protein Kinase Receptor Tie-2 (Tie2), TEK (gene 7010), sequence (Q02763 whole entry, looked up): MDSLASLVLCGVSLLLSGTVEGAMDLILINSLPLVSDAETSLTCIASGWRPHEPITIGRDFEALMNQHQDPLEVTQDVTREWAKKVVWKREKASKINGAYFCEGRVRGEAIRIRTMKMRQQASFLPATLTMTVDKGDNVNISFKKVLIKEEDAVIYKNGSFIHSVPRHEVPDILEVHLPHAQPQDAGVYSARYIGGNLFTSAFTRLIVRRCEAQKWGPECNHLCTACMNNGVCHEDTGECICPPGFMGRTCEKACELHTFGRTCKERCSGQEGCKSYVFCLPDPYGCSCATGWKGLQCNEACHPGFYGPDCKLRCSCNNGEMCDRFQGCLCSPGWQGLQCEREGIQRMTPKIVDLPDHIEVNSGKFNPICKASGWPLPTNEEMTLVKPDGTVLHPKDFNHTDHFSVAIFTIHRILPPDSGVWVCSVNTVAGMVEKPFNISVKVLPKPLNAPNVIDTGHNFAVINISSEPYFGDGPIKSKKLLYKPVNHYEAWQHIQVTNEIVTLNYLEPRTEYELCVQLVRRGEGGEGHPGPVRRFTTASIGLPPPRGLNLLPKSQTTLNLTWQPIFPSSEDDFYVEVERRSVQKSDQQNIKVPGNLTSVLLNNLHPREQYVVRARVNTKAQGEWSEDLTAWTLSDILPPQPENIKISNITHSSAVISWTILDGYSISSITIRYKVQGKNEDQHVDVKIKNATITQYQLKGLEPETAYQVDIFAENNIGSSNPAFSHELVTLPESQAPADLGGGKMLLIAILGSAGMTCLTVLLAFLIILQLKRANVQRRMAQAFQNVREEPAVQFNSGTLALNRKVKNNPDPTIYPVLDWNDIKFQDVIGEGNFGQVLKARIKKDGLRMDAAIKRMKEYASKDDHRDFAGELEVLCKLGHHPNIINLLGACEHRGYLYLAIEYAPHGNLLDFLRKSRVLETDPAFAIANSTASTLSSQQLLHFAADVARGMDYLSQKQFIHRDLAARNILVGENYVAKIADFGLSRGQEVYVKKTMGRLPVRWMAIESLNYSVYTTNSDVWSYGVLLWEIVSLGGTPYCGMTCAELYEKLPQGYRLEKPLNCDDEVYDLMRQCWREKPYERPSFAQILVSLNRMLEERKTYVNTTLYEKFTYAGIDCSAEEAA
# human Sirtuin 1 (SIRT1), SIRT1 (gene 23411), sequence (Q96EB6 whole entry, looked up): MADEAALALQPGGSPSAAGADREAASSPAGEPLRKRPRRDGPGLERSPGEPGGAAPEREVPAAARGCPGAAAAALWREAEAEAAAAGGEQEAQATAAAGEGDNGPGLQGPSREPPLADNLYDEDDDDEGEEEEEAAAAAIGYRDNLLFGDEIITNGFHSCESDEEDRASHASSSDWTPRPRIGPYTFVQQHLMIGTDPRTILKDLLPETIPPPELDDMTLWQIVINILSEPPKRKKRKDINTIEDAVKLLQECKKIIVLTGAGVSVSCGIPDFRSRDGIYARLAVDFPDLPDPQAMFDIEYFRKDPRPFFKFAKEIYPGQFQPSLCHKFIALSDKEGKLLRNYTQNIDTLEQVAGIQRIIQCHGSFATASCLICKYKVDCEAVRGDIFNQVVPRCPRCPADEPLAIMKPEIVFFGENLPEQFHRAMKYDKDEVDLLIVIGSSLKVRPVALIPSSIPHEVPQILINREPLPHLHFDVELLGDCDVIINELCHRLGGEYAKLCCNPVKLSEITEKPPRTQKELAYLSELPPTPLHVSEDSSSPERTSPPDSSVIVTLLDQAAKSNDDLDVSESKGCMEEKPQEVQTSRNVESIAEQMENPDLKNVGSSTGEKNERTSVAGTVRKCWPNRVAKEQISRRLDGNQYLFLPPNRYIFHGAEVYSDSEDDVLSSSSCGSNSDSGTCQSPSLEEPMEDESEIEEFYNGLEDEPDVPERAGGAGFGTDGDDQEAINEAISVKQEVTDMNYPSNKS
# rabbit Imidazoline 2 Central (I2C), CKB (gene 100009085), sequence (P00567 whole entry, looked up): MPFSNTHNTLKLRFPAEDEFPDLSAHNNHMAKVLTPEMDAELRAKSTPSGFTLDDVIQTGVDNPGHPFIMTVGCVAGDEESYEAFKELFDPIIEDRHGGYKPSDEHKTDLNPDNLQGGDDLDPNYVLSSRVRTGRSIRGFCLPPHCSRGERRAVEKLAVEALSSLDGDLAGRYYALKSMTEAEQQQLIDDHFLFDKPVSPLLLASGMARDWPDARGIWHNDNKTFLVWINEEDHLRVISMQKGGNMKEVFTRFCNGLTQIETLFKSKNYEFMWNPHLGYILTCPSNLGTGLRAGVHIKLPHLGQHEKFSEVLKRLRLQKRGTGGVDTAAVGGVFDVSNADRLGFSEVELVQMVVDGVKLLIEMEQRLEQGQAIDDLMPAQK
# human Raf-1 Proto-Oncogene, serine/threonine Kinase (RAF1), RAF1 (gene 5894), sequence (P04049 whole entry, looked up): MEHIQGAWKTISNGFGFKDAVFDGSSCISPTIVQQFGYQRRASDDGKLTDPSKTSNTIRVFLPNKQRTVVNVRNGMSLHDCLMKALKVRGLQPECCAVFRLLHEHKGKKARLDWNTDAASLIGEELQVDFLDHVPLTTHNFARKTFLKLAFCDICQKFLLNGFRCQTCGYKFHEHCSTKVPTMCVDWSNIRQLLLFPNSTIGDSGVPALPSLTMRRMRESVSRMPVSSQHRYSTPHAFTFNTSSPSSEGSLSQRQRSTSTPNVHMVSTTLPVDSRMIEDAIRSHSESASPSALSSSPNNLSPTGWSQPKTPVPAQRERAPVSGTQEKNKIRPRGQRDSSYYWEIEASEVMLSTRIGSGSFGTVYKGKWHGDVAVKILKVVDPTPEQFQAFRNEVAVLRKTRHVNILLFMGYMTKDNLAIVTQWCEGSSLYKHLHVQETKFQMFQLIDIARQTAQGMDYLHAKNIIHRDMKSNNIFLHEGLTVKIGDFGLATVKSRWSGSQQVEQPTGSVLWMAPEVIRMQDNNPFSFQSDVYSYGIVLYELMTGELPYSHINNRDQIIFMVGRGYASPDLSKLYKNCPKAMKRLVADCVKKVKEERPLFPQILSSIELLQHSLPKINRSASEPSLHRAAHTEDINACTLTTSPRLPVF
# human Sirtuin 2 (SIRT2), SIRT2 (gene 22933), sequence (Q8IXJ6 whole entry, looked up): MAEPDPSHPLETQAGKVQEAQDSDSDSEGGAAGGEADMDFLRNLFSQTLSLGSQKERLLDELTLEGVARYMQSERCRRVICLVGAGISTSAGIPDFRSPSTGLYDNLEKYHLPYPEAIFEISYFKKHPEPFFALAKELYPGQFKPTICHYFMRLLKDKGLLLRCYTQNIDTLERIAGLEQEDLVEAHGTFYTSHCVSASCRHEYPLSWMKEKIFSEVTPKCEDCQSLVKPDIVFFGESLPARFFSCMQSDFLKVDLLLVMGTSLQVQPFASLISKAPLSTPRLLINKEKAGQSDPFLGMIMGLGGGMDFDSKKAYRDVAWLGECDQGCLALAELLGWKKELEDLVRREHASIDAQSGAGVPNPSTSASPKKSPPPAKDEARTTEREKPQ
structure (smiles),measurement,setting,value
C=CCC1=C(C)C(OC(=O)C2C(C=C(C)C)C2(C)C)CC1=O (configuration not stated),outcome,[1],inactive
same,outcome,[2],inactive
same,outcome,[3],inactive
same,outcome,[4],inactive
CNC(=S)S,outcome,[5],inactive
same,outcome,[6],inactive
same,outcome,[7],inactive
same,outcome,[8],inactive
same,outcome,[9],inactive
CCCCNC(=O)OCC#CI,outcome,[10],inactive
same,AC50,[11],11.9 µM (active) and 10.7 µM (active)
same,outcome,[2],inactive
same,AC50,[9],18.1 µM (active) and 19.4 µM (active)
same,AC50,[4],36.8 µM (active) and 25 µM (active)
same,outcome,[12],inactive
CN(C)C(=S)SSC(=S)N(C)C,outcome,[10],inactive
same,AC50,[11],6.68 µM (active)
same,AC50,[9],6.85 µM (active)
same,outcome,[4],inactive
same,outcome,[13],inactive
CCCC1COC(Cn2cncn2)(c2ccc(Cl)cc2Cl)O1 (configuration not stated),outcome,[6],inactive
CCON=C(CC)C1=C(O)CC(c2c(C)cc(C)cc2C)CC1=O (configuration not stated),outcome,[1],inactive
CCCN(CCC)c1c([N+](=O)[O-])cc(S(N)(=O)=O)cc1[N+](=O)[O-],outcome,[2],inactive
same,outcome,[14],inactive
same,outcome,[7],inactive
same,outcome,[15],inactive
same,outcome,[16],inactive
same,outcome,[9],inactive
same,outcome,[17],inactive
COc1ccc(C(c2ccc(OC)cc2)C(Cl)(Cl)Cl)cc1,outcome,[5],inactive
same,AC50,[12],25 µM (active)
O=C(O)c1nc(Cl)ccc1Cl,outcome,[1],inactive
CC(Oc1ccc(Cl)cc1Cl)C(=O)O (configuration not stated),outcome,[14],inactive
Fc1ccc(Oc2ccnc3cc(Cl)cc(Cl)c23)cc1,AC50,[1],17 µM (active)
same,outcome,[10],inactive
N#Cc1nn(-c2c(Cl)cc(C(F)(F)F)cc2Cl)c(N)c1S(=O)C(F)(F)F (configuration not stated),outcome,[2],inactive
CS/C(C)=N/OC(=O)N(C)SN(C)C(=O)O/N=C(\C)SC,AC50,[11],6.69 µM (active)
same,AC50,[9],6.77 µM (active)
same,AC50,[18],2 µM (active)
COc1nc(C)nc(NC(=O)NS(=O)(=O)c2ccccc2Cl)n1,outcome,[5],inactive
CO/C=C(/C(=O)OC)c1ccccc1Oc1cc(Oc2ccccc2C#N)ncn1,outcome,[10],inactive
same,outcome,[2],inactive
same,outcome,[14],inactive
same,outcome,[3],inactive
same,outcome,[13],inactive
CNC(=O)ON=CC(C)(C)SC,outcome,[1],inactive
same,AC50,[18],6.41 µM (active)
CCc1nn(C)c(C(=O)NCc2ccc(C(C)(C)C)cc2)c1Cl,outcome,[2],inactive
CC1COC(Cn2cncn2)(c2ccc(Oc3ccc(Cl)cc3)cc2Cl)O1 (configuration not stated),outcome,[2],inactive
same,AC50,[4],1.3 µM (active)
O=C(Nc1ccccc1)Nc1ccnc(Cl)c1,outcome,[1],inactive
same,outcome,[8],inactive
same,outcome,[12],inactive
CCCCOC(=O)c1ccccc1C(=O)OCCCC,outcome,[1],inactive
same,outcome,[7],inactive
same,outcome,[17],inactive
same,outcome,[13],inactive
N#Cc1cc(Br)c(O)c(Br)c1,outcome,[14],inactive
same,outcome,[19],inactive
Cc1ccc(-c2c(Cl)nc(C#N)n2S(=O)(=O)N(C)C)cc1,outcome,[7],inactive
same,AC50,[4],3.36 µM (active)
COC(=O)C(C)Oc1ccc(Oc2ccc(Cl)cc2Cl)cc1 (configuration not stated),outcome,[7],inactive
COc1cnc(OC)n2nc(NS(=O)(=O)c3c(OCC(F)F)cccc3C(F)(F)F)nc12,outcome,[15],inactive
CCCCNC(=O)n1c(NC(=O)OC)nc2ccccc21,AC50,[8],14.2 µM (active)
same,outcome,[9],inactive
CCNc1nc(Cl)nc(NC(C)C)n1,outcome,[19],inactive
CC(C)Oc1cc(-n2nc(C(C)(C)C)oc2=O)c(Cl)cc1Cl,outcome,[9],inactive
COP(=S)(OC)Oc1nc(Cl)c(Cl)cc1Cl,outcome,[18],inactive
COC(=O)C=C(C)OP(=O)(OC)OC,AC50,[18],1.52 µM (active)
CCCCC(CC)COC(=O)c1ccccc1C(=O)OCC(CC)CCCC (configuration not stated),outcome,[17],inactive
CCOP(=S)(OCC)SCn1c(=O)oc2cc(Cl)ccc21,outcome,[17],inactive
CC1=C(C(=O)Nc2ccccc2)SCCO1,outcome,[4],inactive
